According to PubChem BioAssay AID1159580 (chemical genetic matrix, 2015):
Values joined by “and” are separate entries in the source; they are usually repeats but may differ in a detail not shown here. Identical values can stand only once. The whole screen tested about 5,500 compounds, of which about 2,000 (36%) were called active. Another 18% or so got no clear call; they are omitted. No stated cut-off is given here; in the data, active means normalized growth mostly below about 0.91 (no sharp cut-off); inconclusive means no clear call, values can overlap the other calls; inactive means mostly above about 0.92. The list shows a part of the results.

Experiment: chemical genetic growth profiling, strain panel (AID 1159580);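 further: tested at 20 µM; growth read once vehicle control cultures reached saturation at 30 °C; 1 = growth at the plate median or of vehicle wells; lower values mean less growth of the strain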
Settings: S. cerevisiae deletion strains, growth OD

Measured: normalized growth

CNCc1ccccc1
inactive: locus YAL013W, strain DEP1, hits give low values 0.994 | locus YAL021C, strain ccr4, hits give low values 1.01 | locus YAL026C, strain drs2, hits give low values 1.02 | locus YAL030W, strain snc1, hits give low values 1.02 | locus YBL061C, strain skt5, hits give low values 1.03 | locus YBR009C, strain hhf1, hits give low values 1.02 | locus YBR021W, strain FUR4, hits give low values 1.03 | locus YBR023C, strain chs3, hits give low values 1.03 | locus YBR171W, strain sec66, hits give low values 1.03 | locus YBR229C, strain ROT2, hits give low values 0.965 | locus YBR231C, strain swc5, hits give low values 1.01 | locus YBR279W, strain paf1, hits give low values 1.02 | locus YCL011C, strain gbp2, hits give low values 1.02 | locus YCL016C, strain dcc1, hits give low values 1.02 | locus YCL029C, strain bik1, hits give low values 0.984 | locus YCL061C, strain MRC1, hits give low values 1.01 | locus YCL069W, strain vba3, hits give low values 1.02 | locus YCR088W, strain abp1, hits give low values 1.03 | locus YDL005C, strain med2, hits give low values 1.02 | locus YDL035C, strain GPR1, hits give low values 1 | locus YDL040C, strain nat1, hits give low values 1 | locus YDL074C, strain BRE1, hits give low values 1.05 | locus YDL101C, strain DUN1, hits give low values 0.982 | locus YDL134C, strain PPH21, hits give low values 0.992 | locus YDL185W, strain tfp1, hits give low values 0.987 | locus YDL192W, strain arf1, hits give low values 0.997 | locus YDR001C, strain nth1, hits give low values 1.02 | locus YDR069C, strain doa4, hits give low values 1.01 | locus YDR101C, strain arx1, hits give low values 1.05 | locus YDR137W, strain rgp1, hits give low values 1.04 | locus YDR159W, strain sac3, hits give low values 1.05 | locus YDR162C, strain NBP2, hits give low values 0.957 | locus YDR195W, strain ref2 0.999 | locus YDR297W, strain sur2, hits give low values 1.02 | locus YDR318W, strain mcm21, hits give low values 0.965 | locus YDR334W, strain swr1, hits give low values 1.03 | locus YDR335W, strain msn5, hits give low values 1.02 | locus YDR388W, hits give low values 1.01 | locus YDR392W, strain spt3, hits give low values 1.01 | locus YDR502C, strain sam2, hits give low values 1 | locus YEL003W, strain gim4, hits give low values 1.02 | locus YEL037C, strain rad23, hits give low values 1.02 | locus YEL061C, strain CIN8 (second series), hits give low values 1.03 | locus YEL061C, strain CIN8, hits give low values 0.996 | locus YER015W, strain faa2, hits give low values 1.01 | locus YER016W, strain bim1, hits give low values 1.02 | locus YER110C, hits give low values 0.99 | locus YER111C, strain swi4, hits give low values 1.02 | locus YER155C, strain BEM2 (second series), hits give low values 1.02 | locus YER155C, strain BEM2, hits give low values 0.987 | locus YER167W, strain BCK2, hits give low values 0.988 | locus YFR010W, strain ubp6, hits give low values 1.04 | locus YGL078C, strain dbp3, hits give low values 0.999 | locus YGL086W, strain mad1, hits give low values 1.06 | locus YGL167C, strain pmr1, hits give low values 1.03 | locus YGL173C, strain kem1, hits give low values 1.03 | locus YGL227W, strain vid30, hits give low values 1.03 | locus YGL240W, strain doc1, hits give low values 1.01 | locus YGL248W, strain PDE1, hits give low values 0.984 | locus YGL253W, strain hxk2, hits give low values 1.03 | locus YGR078C, strain PAC10, hits give low values 0.981 | locus YGR135W, strain pre9, hits give low values 0.972 | locus YGR229C, strain SMI1, hits give low values 0.986 | locus YGR252W, strain gcn5, hits give low values 0.908 | locus YHR013C, strain ard1, hits give low values 1.03 | locus YHR027C, strain rpn1, hits give low values 1.04 | locus YHR030C, strain SLT2, hits give low values 1.01 and 0.986 | locus YHR079C, strain IRE1 (second series), hits give low values 0.989 | locus YHR079C, strain IRE1, hits give low values 0.975 | locus YHR094C, strain hxt1, hits give low values 0.978 | locus YHR129C, strain ARP1, hits give low values 1 | locus YHR142W, strain chs7, hits give low values 1.05 | locus YHR200W, strain rpn10, hits give low values 0.999 | locus YIL066C, strain RNR3, hits give low values 0.992 | locus YIL073C, strain SPO22, hits give low values 1.01 | locus YIL125W, strain kgd1, hits give low values 1 | locus YIR030C, strain dcg1, hits give low values 0.99 | locus YJL092W, strain hpr5, hits give low values 1.02 | locus YJL095W, strain BCK1 (second series), hits give low values 1.02 | locus YJL095W, strain BCK1, hits give low values 0.95 and 0.974 | locus YJL115W, strain asf1, hits give low values 1.03 | locus YJL129C, strain trk1, hits give low values 1.05 | locus YJL134W, strain LCB3, hits give low values 0.996 | locus YJL154C, strain vps35, hits give low values 1.03 | locus YJL164C, strain tpk1, hits give low values 1.01 | locus YJL166W, strain qcr8, hits give low values 1.02 | locus YJL168C, strain set2, hits give low values 0.991 | locus YJL187C, strain SWE1 (second series), hits give low values 0.977 | locus YJL187C, strain SWE1, hits give low values 1.03 | locus YJR043C, strain POL32, hits give low values 1
